In PubChem BioAssay (NCATS):
Records with an inconclusive call do not appear. Activity calls are given as the source filed them. Calls follow the shape of the dose curve; as a rule, active = well fitted curve in the direction sought with a large enough effect; inconclusive = small, poorly fitted or top-dose-only effect, or another doubt; inactive = no such curve, though single readings can be large; an effect the other way counts as inactive or inconclusive.

What was measured:
[1] = target: ATP-dependent 6-phosphofructokinase (Trypanosoma brucei brucei) (UniProt O15648); test: qHTS Assay to Find Inhibitors of T. brucei phosphofructokinase: hit validation (AID 492961);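 also: luminescence reports ADP formed as PFK phosphorylates fructose-6-phosphate with ATP; % is scaled to controls: 0 for no effect and ±100 for the full control effect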
Sequence of ATP-dependent 6-phosphofructokinase (Trypanosoma brucei brucei) (O15648 whole entry, looked up): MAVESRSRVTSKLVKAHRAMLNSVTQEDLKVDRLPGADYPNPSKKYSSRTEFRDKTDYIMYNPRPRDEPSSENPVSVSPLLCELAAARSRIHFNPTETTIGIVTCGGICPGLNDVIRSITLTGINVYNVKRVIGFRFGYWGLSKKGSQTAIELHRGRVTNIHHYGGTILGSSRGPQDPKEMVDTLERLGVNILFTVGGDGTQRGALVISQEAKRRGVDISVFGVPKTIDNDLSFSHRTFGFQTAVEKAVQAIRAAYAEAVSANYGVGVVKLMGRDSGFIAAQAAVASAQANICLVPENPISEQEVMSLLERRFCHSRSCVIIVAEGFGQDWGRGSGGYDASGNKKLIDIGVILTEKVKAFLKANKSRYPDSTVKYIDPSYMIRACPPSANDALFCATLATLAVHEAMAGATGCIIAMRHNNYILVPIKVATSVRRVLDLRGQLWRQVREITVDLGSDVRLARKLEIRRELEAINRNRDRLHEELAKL
Procedure, shortened: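 Measures ADP output of PFK (1.25 nM) at 0.1 mM ATP, 0.5 mM F6P, pH 8.0 TEA buffer with 5 mM MgCl2. No-enzyme wells define full inhibition; uninhibited enzyme wells define zero.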

[2] = target: Ubiquitin carboxyl-terminal hydrolase 1 (Homo sapiens) (UniProt O94782); test: Inhibitors of USP1/UAF1: Pilot qHTS (AID 504865); also: potency is read from the fitted curve at half-maximal effect; nearly all actives have a fitted effect of over 35% in size
Sequence of Ubiquitin carboxyl-terminal hydrolase 1 (Homo sapiens) (O94782 whole entry, looked up): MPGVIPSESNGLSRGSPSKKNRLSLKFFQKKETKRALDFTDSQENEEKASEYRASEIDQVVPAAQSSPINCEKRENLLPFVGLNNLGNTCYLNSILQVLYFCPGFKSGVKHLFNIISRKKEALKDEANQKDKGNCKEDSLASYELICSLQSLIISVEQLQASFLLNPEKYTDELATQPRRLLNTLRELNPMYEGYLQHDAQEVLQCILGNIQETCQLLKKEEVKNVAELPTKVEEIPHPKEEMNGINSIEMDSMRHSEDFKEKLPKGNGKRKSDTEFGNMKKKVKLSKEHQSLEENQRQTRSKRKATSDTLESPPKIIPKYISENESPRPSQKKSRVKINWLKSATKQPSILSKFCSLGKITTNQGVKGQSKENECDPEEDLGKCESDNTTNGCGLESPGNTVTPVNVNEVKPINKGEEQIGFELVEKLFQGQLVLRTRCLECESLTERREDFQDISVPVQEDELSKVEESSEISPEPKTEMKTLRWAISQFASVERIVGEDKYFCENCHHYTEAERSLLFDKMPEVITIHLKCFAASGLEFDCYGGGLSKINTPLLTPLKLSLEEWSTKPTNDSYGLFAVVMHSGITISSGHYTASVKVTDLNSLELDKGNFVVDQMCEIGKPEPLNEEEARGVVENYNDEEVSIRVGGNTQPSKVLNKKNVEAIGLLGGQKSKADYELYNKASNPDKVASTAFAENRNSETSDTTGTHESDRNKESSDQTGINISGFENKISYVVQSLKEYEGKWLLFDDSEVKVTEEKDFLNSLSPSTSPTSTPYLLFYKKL
Procedure, shortened: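 Deubiquitinase activity followed as kinetic rhodamine fluorescence release from 150 nM Ub-Rho. 1 nM USP1/UAF1 with compound, after 15 min room-temperature preincubation, in HEPES pH 7.8 buffer containing TCEP, EDTA, BSA and Tween-20.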

[3] = target: Luciferin 4-monooxygenase (Photinus pyralis) (UniProt P08659); test: Biochemical firefly luciferase enzyme assay for NPC (AID 624030); also: potency is read from the fitted curve at half-maximal effect; nearly all actives have a fitted effect of over 70% in size
Sequence of Luciferin 4-monooxygenase (Photinus pyralis) (P08659 whole entry, looked up): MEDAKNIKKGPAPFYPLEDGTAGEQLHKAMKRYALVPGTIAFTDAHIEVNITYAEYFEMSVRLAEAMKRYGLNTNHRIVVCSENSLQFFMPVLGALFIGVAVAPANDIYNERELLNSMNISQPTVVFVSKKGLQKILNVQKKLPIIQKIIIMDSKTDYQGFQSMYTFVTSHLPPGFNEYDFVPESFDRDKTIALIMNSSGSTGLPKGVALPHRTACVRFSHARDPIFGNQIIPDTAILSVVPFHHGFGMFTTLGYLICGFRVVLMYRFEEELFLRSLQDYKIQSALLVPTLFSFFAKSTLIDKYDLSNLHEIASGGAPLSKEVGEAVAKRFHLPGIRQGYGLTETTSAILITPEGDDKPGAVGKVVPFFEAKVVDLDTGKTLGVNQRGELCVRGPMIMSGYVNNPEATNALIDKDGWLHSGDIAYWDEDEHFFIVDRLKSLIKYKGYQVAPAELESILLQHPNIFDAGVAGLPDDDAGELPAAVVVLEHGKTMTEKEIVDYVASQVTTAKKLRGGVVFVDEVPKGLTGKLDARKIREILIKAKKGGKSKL
Procedure, shortened: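 Direct inhibition of firefly luciferase enzyme (10 nM final, 50 mM Tris Acetate) assessed by luminescence within 5 minutes. Percent activity scaled between DMSO and PTC124 positive control, with concentration-effect curves classified by fit quality and response.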

[4] = S16 Schwann cell viability assay (CellTiter-Glo assay) (AID 624031);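 also: cellular ATP luminescence as a viability measure; plate controls were DMSO-treated cells for no effect and cell-free wells for full effect; nearly all actives have a fitted effect of over 70% in size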
Procedure, shortened: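 Untransfected S16 rat Schwann cells; compound 24 h, 37 °C/5% CO2; CellTiter-Glo ATP luminescence. % activity vs no-cell wells and DMSO controls (0%); concentration-effect curves classed by r2, response magnitude, activity.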

[5] = S16 Schwann cell PMP22 intronic element firefly luciferase assay (AID 624032);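 also: plate controls were DMSO for no effect and PTC124 positive control mean for full effect; nearly all actives have a fitted effect of over 30% in size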
Procedure, shortened: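 Luciferase reporter of PMP22 intronic-element expression in stably transfected S16 rat Schwann cells, read by ONE-Glo luminescence after 24 h compound exposure at 37 C. Activity scaled between DMSO (0%) and positive-control PTC124; concentration-effect curves quality-classified.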

Furin (Homo sapiens) = Furin (Homo sapiens) (UniProt P09958); test: Furin counterscreen qHTS for Zika virus inhibitors (AID 1347149); also: potency is read from the fitted curve at half-maximal effect; nearly all actives have a fitted effect of over 70% in size
Sequence of Furin (Homo sapiens) (P09958 whole entry, looked up): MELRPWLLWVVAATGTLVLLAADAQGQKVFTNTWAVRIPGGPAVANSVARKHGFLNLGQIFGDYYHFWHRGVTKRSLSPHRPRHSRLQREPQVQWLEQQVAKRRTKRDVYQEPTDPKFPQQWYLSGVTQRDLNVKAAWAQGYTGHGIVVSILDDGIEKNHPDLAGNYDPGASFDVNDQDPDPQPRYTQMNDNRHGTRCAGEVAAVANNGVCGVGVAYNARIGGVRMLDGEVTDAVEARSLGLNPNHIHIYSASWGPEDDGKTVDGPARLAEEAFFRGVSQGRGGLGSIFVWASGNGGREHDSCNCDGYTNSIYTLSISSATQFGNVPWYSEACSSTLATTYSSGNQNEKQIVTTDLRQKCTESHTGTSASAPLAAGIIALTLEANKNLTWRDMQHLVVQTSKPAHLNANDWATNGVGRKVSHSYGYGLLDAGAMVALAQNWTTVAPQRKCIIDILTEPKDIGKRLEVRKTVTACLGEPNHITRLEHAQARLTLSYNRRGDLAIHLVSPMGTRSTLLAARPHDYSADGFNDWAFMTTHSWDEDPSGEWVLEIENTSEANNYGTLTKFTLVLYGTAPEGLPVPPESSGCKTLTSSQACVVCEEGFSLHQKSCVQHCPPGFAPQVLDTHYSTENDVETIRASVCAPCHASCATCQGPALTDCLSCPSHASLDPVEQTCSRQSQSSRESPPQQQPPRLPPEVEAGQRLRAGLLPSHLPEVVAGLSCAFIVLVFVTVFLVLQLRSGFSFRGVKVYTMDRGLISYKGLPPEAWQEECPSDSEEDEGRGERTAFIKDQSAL
Procedure, shortened: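 Fluorogenic cleavage of BOC-RVRR-AMC (2 microM final, Km ~15 µM) was monitored (ex 340, em 450 nm) at 37C after 15 min RT preincubation of 5 nM furin with compounds in HEPES pH 7.0 buffer with CaCl2 and Triton X-100. Percent inhibition was fitted to a 4-parameter Hill curve.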

[6] = Confirmatory screen GU Rhodamine qHTS for Zika virus inhibitors qHTS (AID 1347157); also: potency is read from the fitted curve at half-maximal effect; nearly all actives have a fitted effect of over 70% in size
Procedure, shortened: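 A qHTS format was used, with compound concentrations ranging up to 114 microM. Each compound was preincubated with 25 nM NS2B-NS3 protease, and the substrate was then added at 1.5 microM. Curves were fitted with a 4-parameter Hill model.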

[7] = Confirmatory screen NINDS Rhodamine qHTS for Zika virus inhibitors (AID 1347161); also: potency is read from the fitted curve at half-maximal effect; nearly all actives have a fitted effect of over 60% in size
Procedure, shortened: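 Percent inhibition, normalized to uninhibited and enzyme-free controls, is fitted to a 4-parameter Hill equation. Fluorescence change comes from a 15-min cleavage of 1.5 microM bis-peptide Rhodamine110 substrate by 25 nM linked NS2B-NS3 at room temperature.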

[8] = Tertiary RLuc qRT-PCR qHTS assay for Zika virus inhibitors (AID 1347169); also: top concentration of the series differs between compounds; % is scaled to controls: 0 for no effect and ±100 for the full control effect; nearly all actives have a fitted effect of over 55% in size
Procedure, shortened: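 Orthogonal cell-based readout: luminescence measured 1-1.5 hrs after adding live-cell Renilla substrate to Vero cells that had been infected with ZIKV-RLuc (MOI 1-2) post-compound, incubated 48-72 hrs at 37 degrees C.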

[9] = qHTS profiling for inhibitors of Plasmodium falciparum proliferation (AID 504749);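 also: 0% = DMSO vehicle and full inhibition = artemisinin control; nearly all actives have a fitted effect of over 60% in size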; conditions: P. falciparum in erythrocytes, SYBR Green DNA, 72 h, at 28.7 µM (top of the series)
Procedure, shortened: (§1)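 Three-day growth assay of blood-stage parasites in erythrocytes (0.3% parasitemia, 2.5% hematocrit) at 37 C, 5% CO2, quantified by SYBR Green DNA staining after overnight detergent lysis.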

3D7 = test: as above; conditions: P. falciparum in erythrocytes, SYBR Green DNA, 72 h; series mostly up to 28.7 µM
Procedure, shortened: as §1

AA1029 = test: as above; conditions: P. falciparum in erythrocytes, SYBR Green DNA, 72 h; series mostly up to 28.7 µM
Procedure, shortened: as §1

AS120 = test: as above; conditions: P. falciparum in erythrocytes, SYBR Green DNA, 72 h; series mostly up to 28.7 µM
Procedure, shortened: as §1

ATS189 = test: as above; conditions: P. falciparum in erythrocytes, SYBR Green DNA, 72 h; series mostly up to 28.7 µM
Procedure, shortened: as §1

ATS95 = test: as above; conditions: P. falciparum in erythrocytes, SYBR Green DNA, 72 h; series mostly up to 28.7 µM
Procedure, shortened: as §1

C2A = test: as above; conditions: P. falciparum in erythrocytes, SYBR Green DNA, 72 h; series mostly up to 28.7 µM
Procedure, shortened: as §1

CP185 = test: as above; conditions: P. falciparum in erythrocytes, SYBR Green DNA, 72 h; series mostly up to 28.7 µM
Procedure, shortened: as §1

CP191 = test: as above; conditions: P. falciparum in erythrocytes, SYBR Green DNA, 72 h; series mostly up to 28.7 µM
Procedure, shortened: as §1

CP192 = test: as above; conditions: P. falciparum in erythrocytes, SYBR Green DNA, 72 h; series mostly up to 28.7 µM
Procedure, shortened: as §1

CP194 = test: as above; conditions: P. falciparum in erythrocytes, SYBR Green DNA, 72 h; series mostly up to 28.7 µM
Procedure, shortened: as §1

CP201 = test: as above; conditions: P. falciparum in erythrocytes, SYBR Green DNA, 72 h; series mostly up to 28.7 µM
Procedure, shortened: as §1

CP211 = test: as above; conditions: P. falciparum in erythrocytes, SYBR Green DNA, 72 h; series mostly up to 28.7 µM
Procedure, shortened: as §1

CP217 = test: as above; conditions: P. falciparum in erythrocytes, SYBR Green DNA, 72 h; series mostly up to 28.7 µM
Procedure, shortened: as §1

CP237 = test: as above; conditions: P. falciparum in erythrocytes, SYBR Green DNA, 72 h; series mostly up to 28.7 µM
Procedure, shortened: as §1

CP238 = test: as above; conditions: P. falciparum in erythrocytes, SYBR Green DNA, 72 h; series mostly up to 28.7 µM
Procedure, shortened: as §1

CP250 = test: as above; conditions: P. falciparum in erythrocytes, SYBR Green DNA, 72 h; series mostly up to 28.7 µM
Procedure, shortened: as §1

CP252 = test: as above; conditions: P. falciparum in erythrocytes, SYBR Green DNA, 72 h; series mostly up to 28.7 µM
Procedure, shortened: as §1

CP256 = test: as above; conditions: P. falciparum in erythrocytes, SYBR Green DNA, 72 h; series mostly up to 28.7 µM
Procedure, shortened: as §1

CP260 = test: as above; conditions: P. falciparum in erythrocytes, SYBR Green DNA, 72 h; series mostly up to 28.7 µM
Procedure, shortened: as §1

CP262 = test: as above; conditions: P. falciparum in erythrocytes, SYBR Green DNA, 72 h; series mostly up to 28.7 µM
Procedure, shortened: as §1

CP265 = test: as above; conditions: P. falciparum in erythrocytes, SYBR Green DNA, 72 h; series mostly up to 28.7 µM
Procedure, shortened: as §1

CP266 = test: as above; conditions: P. falciparum in erythrocytes, SYBR Green DNA, 72 h; series mostly up to 28.7 µM
Procedure, shortened: as §1

CP268 = test: as above; conditions: P. falciparum in erythrocytes, SYBR Green DNA, 72 h; series mostly up to 28.7 µM
Procedure, shortened: as §1

CP269 = test: as above; conditions: P. falciparum in erythrocytes, SYBR Green DNA, 72 h; series mostly up to 28.7 µM
Procedure, shortened: as §1

CP286 = test: as above; conditions: P. falciparum in erythrocytes, SYBR Green DNA, 72 h; series mostly up to 28.7 µM
Procedure, shortened: as §1

CP291 = test: as above; conditions: P. falciparum in erythrocytes, SYBR Green DNA, 72 h; series mostly up to 28.7 µM
Procedure, shortened: as §1

CP297 = test: as above; conditions: P. falciparum in erythrocytes, SYBR Green DNA, 72 h; series mostly up to 28.7 µM
Procedure, shortened: as §1

CP305 = test: as above; conditions: P. falciparum in erythrocytes, SYBR Green DNA, 72 h; series mostly up to 28.7 µM
Procedure, shortened: as §1

CP315 = test: as above; conditions: P. falciparum in erythrocytes, SYBR Green DNA, 72 h; series mostly up to 28.7 µM
Procedure, shortened: as §1

CP325 = test: as above; conditions: P. falciparum in erythrocytes, SYBR Green DNA, 72 h; series mostly up to 28.7 µM
Procedure, shortened: as §1

CP329 = test: as above; conditions: P. falciparum in erythrocytes, SYBR Green DNA, 72 h; series mostly up to 28.7 µM
Procedure, shortened: as §1

CP335 = test: as above; conditions: P. falciparum in erythrocytes, SYBR Green DNA, 72 h; series mostly up to 28.7 µM
Procedure, shortened: as §1

DFO2036 = test: as above; conditions: P. falciparum in erythrocytes, SYBR Green DNA, 72 h; series mostly up to 28.7 µM
Procedure, shortened: as §1

DIV14 = test: as above; conditions: P. falciparum in erythrocytes, SYBR Green DNA, 72 h; series mostly up to 28.7 µM
Procedure, shortened: as §1

DIV17 = test: as above; conditions: P. falciparum in erythrocytes, SYBR Green DNA, 72 h; series mostly up to 28.7 µM
Procedure, shortened: as §1

DIV30 = test: as above; conditions: P. falciparum in erythrocytes, SYBR Green DNA, 72 h; series mostly up to 28.7 µM
Procedure, shortened: as §1

ECU = test: as above; conditions: P. falciparum in erythrocytes, SYBR Green DNA, 72 h; series mostly up to 28.7 µM
Procedure, shortened: as §1

FAB9 = test: as above; conditions: P. falciparum in erythrocytes, SYBR Green DNA, 72 h; series mostly up to 28.7 µM
Procedure, shortened: as §1

GB4 = test: as above; conditions: P. falciparum in erythrocytes, SYBR Green DNA, 72 h; series mostly up to 28.7 µM
Procedure, shortened: as §1

JCK = test: as above; conditions: P. falciparum in erythrocytes, SYBR Green DNA, 72 h; series mostly up to 28.7 µM
Procedure, shortened: as §1

N140 = test: as above; conditions: P. falciparum in erythrocytes, SYBR Green DNA, 72 h; series mostly up to 28.7 µM
Procedure, shortened: as §1

P93_24 = test: as above; conditions: P. falciparum in erythrocytes, SYBR Green DNA, 72 h; series mostly up to 28.7 µM
Procedure, shortened: as §1

P94_40 = test: as above; conditions: P. falciparum in erythrocytes, SYBR Green DNA, 72 h; series mostly up to 28.7 µM
Procedure, shortened: as §1

PAD = test: as above; conditions: P. falciparum in erythrocytes, SYBR Green DNA, 72 h; series mostly up to 28.7 µM
Procedure, shortened: as §1

PC15 = test: as above; conditions: P. falciparum in erythrocytes, SYBR Green DNA, 72 h; series mostly up to 28.7 µM
Procedure, shortened: as §1

PC26 = test: as above; conditions: P. falciparum in erythrocytes, SYBR Green DNA, 72 h; series mostly up to 28.7 µM
Procedure, shortened: as §1

PC49 = test: as above; conditions: P. falciparum in erythrocytes, SYBR Green DNA, 72 h; series mostly up to 28.7 µM
Procedure, shortened: as §1

SC27B = test: as above; conditions: P. falciparum in erythrocytes, SYBR Green DNA, 72 h; series mostly up to 28.7 µM
Procedure, shortened: as §1

TAB109 = test: as above; conditions: P. falciparum in erythrocytes, SYBR Green DNA, 72 h; series mostly up to 28.7 µM
Procedure, shortened: as §1

TAB113 = test: as above; conditions: P. falciparum in erythrocytes, SYBR Green DNA, 72 h; series mostly up to 28.7 µM
Procedure, shortened: as §1

TAB165 = test: as above; conditions: P. falciparum in erythrocytes, SYBR Green DNA, 72 h; series mostly up to 28.7 µM
Procedure, shortened: as §1

CC(C)(O)c1ccccc1CC[C@H](SCC1(CC(=O)O)CC1)c1cccc(/C=C/c2ccc3ccc(Cl)cc3n2)c1
active: Potency [2] 39.8 µM | Potency [3] 11.4 µM | Potency (Furin (Homo sapiens)) 52.7 µM | Potency [6] 11.2 µM | Potency [7] 22.4 µM
inactive: outcome [1] | outcome [4] | Potency [5] | Potency [8] | activity, negative = inhibition ([9]; parasite line A) -2.01% | activity, negative = inhibition ([9]; parasite line B) -18.3% | Potency (3D7) | Potency (AA1029) | Potency (AS120) | Potency (ATS189) | Potency (ATS95) | Potency (C2A) | Potency (CP185) | Potency (CP191) | Potency (CP192) | Potency (CP194) | Potency (CP201) | Potency (CP211) | Potency (CP217) | Potency (CP237) | Potency (CP238) | Potency (CP250) | Potency (CP252) | Potency (CP256) | Potency (CP260) | Potency (CP262) | Potency (CP265) | Potency (CP266) | Potency (CP268) | Potency (CP269) | Potency (CP286) | Potency (CP291) | Potency (CP297) | Potency (CP305) | Potency (CP315) | Potency (CP325) | Potency (CP329) | Potency (CP335) | Potency (DFO2036) | Potency (DIV14) | Potency (DIV17) | Potency (DIV30) | Potency (ECU) | Potency (FAB9) | Potency (GB4) | Potency (JCK) | Potency (N140) | Potency (P93_24) | Potency (P94_40) | Potency (PAD) | Potency (PC15) | Potency (PC26) | Potency (PC49) | Potency (SC27B) | Potency (TAB109) | Potency (TAB113) | Potency (TAB165)
